This passage reports inhibition results from PubChem BioAssay AID1347056 (Sanford-Burnham Center for Chemical Genomics, 2019).

Hit rate of the full screen: of about 360,000 compounds, about 3,600 (1%) were called active. For the sample, actives were picked, then their nearest neighbours and some compounds at random. Values without a mark were called inactive.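 The calls were made as follows: active = compounds whose plate-normalised and pattern-corrected inhibition of the luciferase reporter signal at the single screening dose is 50% or more; inactive = the rest.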

The experiment in a line: inhibitors of TROY-driven NF-kB signaling, primary screen, Q293 LMP1-TROYcd cells, NF-kB luciferase, uHTS (AID 1347056). The note with it: Q293 LMP1-TROYcd NF-kB luciferase reporter, 4 h; at 10 µM; stronger effect = higher value. Background: A reporter such as luciferase makes a cellular process visible.
By inhibition is commonly meant the relative decrease from the control value, in per cent. Take `O=C(NCC(=O)N1CCN(c2ccccc2F)CC1)c1cccs1`: the inhibition is -32.6%. To `COc1ccc(-c2c(C)cc3oc(=O)cc(-c4ccccc4)c3c2C)cc1OC` belongs 1.76%. Then `O=C(NCc1ccccc1)c1onc(CSc2ccncc2)c1C(=O)NCc1ccccc1`, with -21.8%. On to `OCCNCCOc1ccc(Cl)c(Cl)c1`, for which the inhibition was 10.3%. To `CC(=O)Nc1cccc(-c2cc(NC=O)c3ncc(-c4ccc(F)c(Cl)c4)n3c2)c1` belongs 83.1% (active); to `C=CCc1c(C)nc2cc(-c3ccccc3)[nH]n2c1=O`, -9.98%; to `Cc1ccccc1OCC(=O)Nc1nc(C)c(C(=O)N(C)C)s1`, -13.4%.

For `COc1cccc2[nH]c(C(=O)NCCc3ccccc3)cc12`, the inhibition was -24.7%. As to `Nc1nc(Br)c2ccccc2c1-c1ccc(F)cc1`, the inhibition is 14.8%. Regarding `O=C(C1CCC1)N1CCN(S(=O)(=O)c2ccc([N+](=O)[O-])cc2)CC1`, the inhibition is -10.9%. As for `CC1(C)N=C(N)NC(Nc2ccc(Cl)cc2)=N1`, the inhibition is -5.09%. In the case of `CN(C)S(=O)(=O)c1ccc(Oc2ccc(S(=O)(=O)N(C)C)cc2)cc1`, the inhibition is -1.31%. Then `COc1ccc(/C=C/c2noc(-c3ccccc3OC(C)=O)n2)cc1`, with 48.6%; and `CN1CCN(CCCCOc2cccc3ccccc23)CC1`, with -39.4%. Then `CCOC(=O)c1cnc(COc2ccccc2Cl)[nH]c1=O`, with -7.4%; and `O=C1CSC(=S)N1c1ccc(Cl)c(Cl)c1`, with 33.2%; and `N#CC(C(=O)c1ccc(S(=O)(=O)N2CCCCCC2)cc1)c1nc2ccccc2[nH]1` (stereo not given), with 51.6% (active). Then `O=C(c1ccc2c(c1)N(Cc1ccc(F)cc1)C(=O)c1ccccc1S2(=O)=O)N1CCN(c2ccccn2)CC1`, with 11.9%; and `Cc1ccc(C(=O)OC(C)CN2CCOCC2)cc1` (stereo not given), with -24.8%. For `O=C(CCc1[nH]c2ccccc2c1Sc1ccccc1)N(CCO)CCO`, the inhibition was 7.74%. To `CCOc1c2ccc(C(=O)NC3CCCc4ccccc43)cc2nn1CC` (stereo not given) belongs 2.7%; to `O=C(Nc1ccccc1Cl)/C(Cl)=C(\Cl)S(=O)c1ccccc1` (stereo not given), 86.9% (active). To `COc1ccc(CNC(=O)CN2C(=O)c3ccccc3S2(=O)=O)cc1` belongs 9.08%. Then `CC(NS(=O)(=O)c1ccc(Cl)cc1)C(=O)Nc1ccc2c(c1)OCCO2` (stereo not given), with 2.15%; and `Cc1ccccc1CSc1nnc(-c2ccccc2)c(=O)[nH]1`, with -16.6%; and `CCS(=O)(=O)N1Cc2ccccc2CC1C(=O)Nc1nc2ccc(F)cc2s1` (stereo not given), with 42.9%. In the case of `O=C(CN(c1cc(C(F)(F)F)ccc1Cl)S(=O)(=O)c1ccccc1)NCc1cccnc1`, the inhibition is 0.66%. To `COc1ccc(/C=C2/SC(=O)N(CCCCCC(=O)Nc3ccccc3C(=O)O)C2=S)cc1` belongs 62.8% (active); to `CC(=O)c1ccc(S(=O)(=O)NCCC(=O)N2CCN(c3ccccn3)CC2)cc1`, 0.71%; to `CC(C)=CCCC1(C)C=Cc2c(ccc3c2[nH]c2cc(O)c(C)cc23)O1` (stereo not given), 56.8% (active). Then `C=CCC[C@@H](Cc1ccc(F)cc1)C(=O)O[C@H](CNC(=O)[C@H](CC=C)CC(=O)N(CCO)Cc1ccccc1)c1ccccc1`, with 46.6%; and `COc1ccc(CNC(=O)CN(c2ccc(OC)c(Cl)c2)S(=O)(=O)c2ccc(C)cc2)cc1`, with -0.8%; and `Cc1ccc(NNC(=O)C2CCC2)cc1C`, with -8.76%. To `CC(C)CCN1CCC(C)(NC(=O)c2ccccc2)C1=O` (stereo not given) belongs -0.82%; to `COc1cc2c(cc1OC)C(=O)NCC(C)(C)O2`, 32.5%; to `COc1ccc(C(C#N)=C2C=CC(=NO)c3ccccc32)cc1`, 69.6% (active). Take `CC[C@H]1CN2CCc3cc(OC)c(OC)cc3[C@@H]2C[C@@H]1C[C@H]1NCCc2cc(OC)c(OC)cc21`: the inhibition is 86% (active). Then `N/C(=N\OC(=O)c1ccc([N+](=O)[O-])cc1)c1ccccn1`, with -41.5%; and `COc1nc(NC2CCCCC2)nc(N2CCCCCC2)n1`, with 51.7% (active).

As for `c1ccc(CSc2ncnc3c2sc2nc(N4CCOCC4)c4c(c23)CCCC4)cc1`, the inhibition was 60.3% (active).

In the case of `Cc1cccc(C(=O)OC(C)CN2CCN(C)CC2)c1` (stereo not given), the inhibition is 58% (active).

In the case of `CCCNC(=O)C(=O)Nc1cc2c3c(c1)CCC(=O)N3CCC2`, the inhibition was -5.66%. To `O=C(Nc1cc(S(=O)(=O)N2CCOCC2)ccc1OCC(F)(F)F)c1ccc(N2CCCC2=O)cc1` belongs 1.27%; to `CCOC(=O)C1CCCN(C(=O)Cn2ncc3c(=O)oc4ccc(C)cc4c32)C1` (stereo not given), 1.47%; to `CCOC(=O)Cn1c(O)c(N=NC(=O)CNC(=O)Cc2ccccc2)c2ccccc21`, -7.61%. Then `CC(=O)c1cccc(NC(=S)N2CCN(S(C)(=O)=O)CC2)c1`, with -9.61%; and `COc1cccc(-c2nnc(NC(=O)c3ccc(S(=O)(=O)N(CC(C)C)CC(C)C)cc3)o2)c1`, with 12.8%; and `COc1cc2c(C(=O)O)c(C)n(C)c2c2ccccc12`, with 6.89%. Then `CC(=O)c1c(C)[nH]c(C(=O)OCC(=O)Nc2sc3c(c2C#N)CCCC3)c1C`, with 52.3% (active); and `CC1(C(=O)O)CCCN(C(=O)/C=C/c2ccccc2)C1` (stereo not given), with -7.33%. As to `CN(CC(=O)NC1CCCC1)S(=O)(=O)c1cnc[nH]1`, the inhibition is 7.95%. To `COc1cccc(NC(=O)N(C)C[C@@H]2Oc3ncc(Br)cc3C(=O)N([C@@H](C)CO)C[C@H]2C)c1` belongs -0.54%; to `CCOC(=O)c1c(C)oc2cc(Sc3ccccc3)c(O)c(O)c12`, -45.5%.

`COC(=O)[C@@H]1C[C@H]2CC[C@H](O)C[C@H]2N1Cc1ccc(N2CCN(C)CC2)cc1`: the inhibition is 4.5%. To `Cc1c(NC(=O)CCC2CCCCC2)cc(C(=O)N2CCOCC2)cc1[N+](=O)[O-]` belongs 12.1%; to `O=C(O)c1ccc2c(=O)n3c(nc2c1)/C(=C/c1ccc(Cl)c([N+](=O)[O-])c1)CC3`, -0.87%; to `CCO[C@@H]1OC(C(=O)N2CCOCC2)=C[C@H](C)[C@H]1CCCO`, -7.92%. Then `N#Cc1c(NC(=O)CCCN2C(=O)c3ccccc3C2=O)oc(-c2ccccc2)c1-c1ccccc1`, with -11.3%; and `COc1ccc(CNC(=O)CCC(=O)Nc2nnc(C(C)C)s2)cc1`, with -5.09%. Then `Cc1ccc2c(C)c(C(=O)N3CCN(c4ccncc4)CC3)oc2c1C`, with 5.65%; and `COC(=O)c1ccc(C)c(NC(=O)C2CC(=O)N(C3CCCC(C)C3C)C2)c1` (stereo not given), with -0.78%. In the case of `O=c1oc2ccccc2c(=O)c2ccccc12`, the inhibition is 4.31%.

Turning to `CC(=O)N1CCCc2cc(S(=O)(=O)N3CCCC(C(=O)N4CCN(c5cccc(Cl)c5)CC4)C3)ccc21` (stereo not given), the inhibition is 54.2% (active). To `CN(C)C(=S)Nc1ccc(Br)cc1Cl` belongs 2.66%. Then `COc1cc(NC(=O)COc2ccccc2Cl)ccc1NC(=O)C(C)C`, with -6.06%. To `CN1CCN(c2ccc(NC(=O)c3ccc4c(c3)OCCO4)cc2Cl)CC1` belongs 22.3%; to `O=C(N/N=C/c1ccc(OC(=O)c2ccccc2Cl)cc1)c1ccc(O)cc1`, 54.5% (active); to `Cc1cc(C(=O)COC(=O)CNC(=O)c2ccc(F)cc2)c(C)n1Cc1ccco1`, 71.1% (active).

On to `O=C(Nc1cccnc1)c1noc2c1CCCCC2`, for which the inhibition was 64.2% (active).

`OC[C@@H]1CN(Cc2ccc(F)cc2)C[C@H](n2cnc3c(NC4CCCC4)ncnc32)O1`: the inhibition is -11.8%.

Turning to `Cc1ccc(C(O)c2ncc(-c3ccccc3F)[nH]2)cc1F` (stereo not given), the inhibition is -21.9%.

On to `O=C(COC(=O)c1cccnc1Cl)NC(=O)NC1CCCCC1`, for which the inhibition was -1.94%. To `CC1=CC(=NNS(=O)(=O)c2ccc([N+](=O)[O-])cc2)CC(C)(C)C1` belongs -0.66%. Take `C=CCn1c(C)cc(C2=NNC(=NCC)SC2)c1C`: the inhibition is 88% (active). To `Oc1c(Cl)cc(Cl)c(Cl)c1Cc1c(O)c(Cl)cc(Cl)c1Cl` belongs 80.3% (active). `CC(CNc1ccc([N+](=O)[O-])c2cccnc12)Nc1c([N+](=O)[O-])cc(C(F)(F)F)cc1[N+](=O)[O-]` (stereo not given): the inhibition was 9.66%. Then `Clc1ccccc1Nc1nc(NCc2cccs2)nc2ccsc12`, with 6.87%; and `CCCCC[C@H]1CN(C2CCCCC2)C(=O)[C@@H]1CC(=O)NCc1ccc(OC)cc1`, with 14.9%; and `COCCCNC(=O)C1CCC(CNS(=O)(=O)c2ccc(OC)cc2)CC1` (stereo not given), with -8.61%. On to `CCCCSc1nnc2c(n1)OC=Nc1ccccc1-2`, for which the inhibition is -39.1%. To `Cc1cc(=O)oc2c(C)c(OCC(=O)NCCc3ccc(S(N)(=O)=O)cc3)ccc12` belongs -2.4%; to `COC(=O)C1(S(=O)(=O)C2(C(=O)OC)CCCC2)CCCC1`, 10.4%. To `CC[C@@H]1Cc2cc(O)ccc2C2=C1c1ccc(O)cc1C[C@H]2CC` belongs 59.9% (active); to `C=C(C)CNC(=O)c1ccc(OC2CCN(C(=O)COC)CC2)cc1`, -21.5%. Then `O=C(Nc1ccc(-n2ccnc2P(=O)(O)c2ccccc2)cc1)c1ccccc1Br`, with -20.5%; and `CCOC(=O)c1c(C)oc2cc(Br)c(OCC(N)=O)cc12`, with 8.9%; and `COC(=O)c1cc(OC)c(OC)cc1NC(=O)CSc1ccc(C)cc1`, with 21.1%.

For `CCC1Oc2ccccc2N(CC(=O)NCCCN2CCN(CC)CC2)C1=O` (stereo not given), the inhibition is 1.63%. For `CCOc1ccc(NS(=O)(=O)c2ccc(Cl)c(C(=O)N(C)Cc3cccnc3)c2)cc1`, the inhibition was -2.69%.

Consider `CN1CCCN(S(=O)(=O)c2ccc3c(c2)OCCO3)CC1`, for which the inhibition was -12.9%.
